Only some compounds are listed: those with a hit (about 2.4% of all), similar ones and a draw of the others.
D2 ag-1 – Beta-Arrestin HTS for Positive Allosteric Modulators of the Human D2 Dopamine Receptor: Agonists; D(2) dopamine receptor (Homo sapiens), P14416; DiscoveRx PathHunter D2 beta-arrestin, luminescence, 90 min; 100% = 57 uM dopamine signal; activation, % (concentration not given with the values); hit rate 0.084% among 360,000; in the data active = activation above about 40%; inconclusive = between about 15% and that limit
Target sequence (P14416 whole entry, looked up): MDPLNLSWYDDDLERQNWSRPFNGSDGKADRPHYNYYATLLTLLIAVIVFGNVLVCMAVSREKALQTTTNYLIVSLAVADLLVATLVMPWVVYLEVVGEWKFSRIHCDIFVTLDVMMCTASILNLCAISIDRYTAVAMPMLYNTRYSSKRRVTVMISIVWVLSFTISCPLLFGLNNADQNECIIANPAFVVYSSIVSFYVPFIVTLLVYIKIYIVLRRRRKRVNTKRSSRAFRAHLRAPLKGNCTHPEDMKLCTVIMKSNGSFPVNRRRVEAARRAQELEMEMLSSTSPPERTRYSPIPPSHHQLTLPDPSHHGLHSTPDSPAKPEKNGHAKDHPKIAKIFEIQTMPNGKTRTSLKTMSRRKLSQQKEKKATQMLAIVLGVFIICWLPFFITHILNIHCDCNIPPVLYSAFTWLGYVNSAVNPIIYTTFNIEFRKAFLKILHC
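DiscoveRx PathHunter D2 beta-arrestin cells (2,100/well) attached overnight, then compound-stimulated 90 min at 37 C in HBSS/10 mM HEPES/0.1% Tween-20 buffer; beta-galactosidase complementation read by luminescence after 1 h at ambient temperature. Dopamine 57 uM final (EC100) as control.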
D2 ag-2 – HTS Assay for Allosteric Agonists of the Human D2 Dopamine Receptor: Primary Screen for Agonists. D(2) dopamine receptor (Homo sapiens), P14416. HEK293 T-REx D2 cells, calcium flux agonist mode. activation, % at 2 µM. hit rate 0.53% among 340,000;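 active = activation over 3 SD above normal in the single-dose calcium agonist read, cut at about 30% in these data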
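In this primary screen, compounds producing a positive calcium signal within 180 s of addition to tetracycline-induced, force-coupled HEK293 Trex D2 cells are flagged; cells are dye-loaded with a no-wash calcium kit beforehand.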
D2 PAM-1 – HTS Assay for Positive Allosteric Modulators of the Human D2 Dopamine Receptor: Primary Screen for Potentiators | D(2) dopamine receptor (Homo sapiens), P14416 | potentiation, % at 10 µM | AID 485347, 2010 | hit rate 0.34% among 340,000 | HEK293 T-REx D2, calcium flux, EC20 dopamine potentiation;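 active = potentiation over 3 SD above the plate norm, cut at about 30% in these data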
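Calcium flux readout, no-wash dye, 1 read/s. Inducible HEK293 Trex D2 line, overnight 30 C. Compound alone 180 s (agonist flags), then EC20 dopamine, another 180 s to score potentiation.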
D2 antagonist – HTS Assay for Allosteric Antagonists of the Human D2 Dopamine Receptor: Primary Screen for Antagonists. HEK293 TREx D2 cells, calcium flux, dopamine EC80. inhibition, % at 10 µM. D(2) dopamine receptor (Homo sapiens), P14416. hit rate 2% among 340,000. AID 485344, 2010; in the data active = inhibition above about 30%; inactive = below that, where a call was filed
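Read-out: kinetic calcium fluorescence (1 cycle/s) in inducible HEK293 T-REx D2 cells after an EC80 dopamine addition that followed 180 s compound preincubation. Loss of the dopamine response indicates antagonism.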
D2 PAM-2 – Beta-Arrestin HTS for Positive Allosteric Modulators of the Human D2 Dopamine Receptor: Potentiators; D(2) dopamine receptor (Homo sapiens), P14416; DiscoveRx D2 beta-arrestin cells, luminescence, 90 min; 100% = 57 uM dopamine signal; potentiation, % (test concentration not listed); hit rate 0.23% among 360,000; AID 624464, 2012; in the data active = potentiation above about 50%; inconclusive = mostly about 30% to 49%
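D2 cells co-treated with compound plus 50 nM dopamine (EC20) for 90 min at 37 deg C to detect potentiation. Beta-arrestin recruitment was read as enzyme-fragment luminescence after 1 h at ambient temperature. Full response was set by 57 uM dopamine.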
Large screens that a line does not name were inactive.

Clc1ccc(Nc2ncnc3ccc(Br)cc23)cc1	D2 antagonist 34
COc1c2c(cc3c1C(CC(O)Cc1ccccc1)N(C)CC3)OCO2 (centres undefined)	D2 antagonist 57
COc1ccccc1/C=N/NC(=O)c1ccc(Br)cc1	D2 antagonist 72
CCOC(=O)C1CCN(C2CCN(Cc3nc(-c4ccccc4)no3)CC2)CC1	none
Cc1ccc2c(c1)-c1[nH]c(=S)ncc1CS2	D2 PAM-2 60.4
COc1ccccc1C1CCN(c2cc(O)ccc2[N+](=O)[O-])CC1	D2 antagonist 34
Clc1ccc(/C=C\c2nccc3c2[nH]c2ccccc23)cc1	D2 antagonist 66
NS(=O)(=O)c1ccc(NC(=O)COC(=O)C2(c3ccccc3F)CCCC2)cc1	none
O=C(CSc1nc2c([nH]c3ccccc32)c(=O)n1-c1cccc(Cl)c1)N1CCCC1	none (no result: D2 ag-1, D2 antagonist, D2 PAM-2)
COCC(=O)NC1CC2CCCC(C1)N2Cc1ccccc1 (centres undefined)	D2 antagonist 42
COc1cc(N)c(Cl)cc1C(=O)N[C@H]1CCN(CCCOc2ccc(F)cc2)C[C@H]1OC	none
CS(=O)(=O)c1ccccc1-c1nnc(-c2ccc(Cl)cc2)o1	none
CCOC(=O)c1cc(C(C)(C)C)nc(SC)c1C#N	none
O=C(Cn1cnc2c(nnn2-c2ccccc2)c1=O)NCc1ccco1	D2 antagonist 40
O=C(NC1CCN(Cc2ccc(F)cc2)CC1)c1ccccc1	D2 antagonist 115
COCCNC(=S)NC1CC2CCC(C1)N2Cc1ccccc1 (centres undefined)	none
CCCC(C(=O)NC1CCCC1)N(C(=O)c1snc(C(N)=O)c1N)c1ccc(OCC)cc1 (centres undefined)	none (no result: D2 PAM-1)
CC1(NC(=O)c2cccc(S(=O)(=O)N3CCCc4ccccc43)c2)CCS(=O)(=O)C1 (centres undefined)	none
CCN1CCSc2ccc(C(=O)NCc3cccc(F)c3)cc21	D2 antagonist 44
CC(=O)Nc1ccc(NC(=O)C(C)OC(=O)CCC2CCCC2)cc1 (centres undefined)	D2 antagonist 30
CC1CCCN(CCOc2ccc3ccccc3c2Br)C1 (centres undefined)	D2 antagonist 71
CC(C)(CO)Nc1nc(N2CCCC2)nc(N2CCCC2)n1	D2 antagonist 46.9
OCC1(Cc2ccccc2)CCN(C2CCN(c3ccccc3F)CC2)CC1	D2 antagonist 47
O=S(=O)(c1ccc2c(c1)OCCO2)N1CCN(c2ncnc3sccc23)CC1	none (no result: D2 ag-2, D2 PAM-1, D2 antagonist)
Cn1nccc1NC(=O)Nc1ccc(Cl)cc1	D2 antagonist 43
COc1ccccc1CCNC(=O)C1CCN(c2nnc(C)c3c(C)n(-c4ccc(C)cc4)nc23)CC1	none (no result: D2 antagonist)
Nc1c(C(=O)N2CCOCC2)sc2nc3c(cc12)CCC3	none
CC1CN(C(=O)COC(=O)[C@@H]2CC(O)CN2S(=O)(=O)c2ccc3c(c2)OCCO3)CC(C)O1 (some centres undefined)	none
CCOc1ccc(C2=C(C=Nc3c(C)n(C)n(-c4ccccc4)c3=O)C(c3ccc(F)cc3)c3ccccc3O2)cc1 (centres undefined)	none
Cn1c(=O)c2c(nc(N/N=C/c3cccs3)n2C)n(C)c1=O	none
CCN(CC)C(=O)CN1CCN(c2ccccc2F)CC1	none
CCC(=O)N1CCc2cc(S(=O)(=O)CCC(=O)NCCc3ccccc3)ccc21	none
CCCCNc1ccc2c3c(cccc13)C(=O)N(CCCC)C2=O	D2 ag-2 185, D2 antagonist 81
COc1ccccc1C(=O)N(CCN(C)C)c1nc2cc(C)cc(C)c2s1	D2 antagonist 38
CCCCOC(=O)c1ccc(OC(=O)c2cccnc2)cc1	D2 antagonist 31
c1ccc(-c2nnc3n2N=C(c2ccc4c(c2)OCO4)CS3)nc1	none
COc1ccc(OCCN2CCN(S(=O)(=O)c3ccccc3C#N)CC2)cc1	none
CCC(C)(C)NC(=O)CN(C(=O)CCC(=O)Nc1nccs1)c1ccccc1C	D2 antagonist 39
CCOC(=O)C1CCN(CCC(=O)Nc2ccc(Cl)cc2)CC1	none
CCc1nnc(N/N=C/c2c(F)cccc2Cl)n1N	D2 ag-1 41
CC(C)(CCl)C(=O)Nc1ccc(OC(F)(F)F)cc1	none
O=C(NN1CCOCC1)c1ccccc1Br	D2 PAM-1 33
CCc1ccc(NC(=O)COC(=O)c2nc3nc(C)cc(C)n3n2)cc1	D2 PAM-1 37.3, D2 antagonist 40.6
CCOC(=O)c1c(N)n(-c2ccc(CC)cc2)c2nc3ccccc3nc12	none (no result: D2 ag-1, D2 antagonist, D2 PAM-2)
CC(=O)NC1=NN(C(C)=O)C(C)(CS(=O)(=O)c2ccc3ccccc3c2)S1 (centres undefined)	D2 antagonist 39
CCCC1(c2ccccc2)NC(=O)N(CC(=O)Nc2cc(S(=O)(=O)N3CCOCC3)ccc2Cl)C1=O (centres undefined)	none
CCOc1ccc(N2C(=O)S/C(=C\c3ccc(O)c(OC)c3)C2=O)cc1	none
COc1cccc(-n2c([S-])c(C(=O)Nc3ccc(C(F)(F)F)cc3)[n+]3ccccc23)c1	D2 antagonist 35 (no result: D2 ag-1, D2 PAM-2)
Cc1nn(-c2ccccc2)c(C)c1C(=O)Oc1ccccc1	none
COc1ccc(CCNC(=O)CCNC(=O)c2ccc(Br)cc2)cc1OC	D2 ag-2 35
OC(CNCc1ccccc1)Cn1ccc2ccccc21 (centres undefined)	none
Cc1ccc(/C=N/NC(=O)c2ccco2)cc1	none
COc1cc2ccccc2nn1	none
NNC(=O)CN1C(c2ccc(Cl)cc2)=Nc2ccc(Br)cc2C1c1ccccc1 (centres undefined)	none (no result: D2 antagonist)
O=C(Nc1ccccn1)NC1CCCCC1	none
Cc1ccc(CNC(=O)c2cc3sc(Cl)cc3n2C)cc1	none (no result: D2 ag-1, D2 ag-2, D2 antagonist, D2 PAM-2)
C=CCc1ccc(OCCOCCOc2ccc(C)cc2[N+](=O)[O-])c(OC)c1	none
Cc1cc(=O)[nH]c(N/N=C/c2ccc(OC(=O)c3ccco3)cc2)n1	none
